Gli-Sufu antag: blocks Gli-Sufu signaling in a luciferase reporter. inhibition, % at 5 µM. actives 0.74% (n = 340,000). Sufu-KO-LIGHT fibroblasts, Gli luciferase reporter luminescence;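 active means inhibition above about 55%, limit read from the data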;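 further: 0% = DMSO-treated cells and 100% = wells with medium but no cells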
aSyn UTR inh: MLPCN primary screen, SNCA 5' untranslated region. alpha-synuclein 5'UTR reporter, inhibitor activity. inhibition, % (tested at 7.5 µM). actives 0.82% (n = 300,000); in the data active means inhibition above about 60%; inconclusive means no clear call, values can overlap the other calls;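 further: H4 neuroglioblastoma cells stably carrying SNCA 5'UTR luciferase fusion; 0% = DMSO wells and 100% = positive control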
KLF5 inh: kruppel-like factor 5 inhibition | DLD-1 KLF5 promoter-luciferase reporter, luminescence | actives 0.23% (n = 290,000) | inhibition, % at 5 µM;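 active means inhibition above a per-plate limit of that plate's mean compound inhibition plus 3 SD, cut at about 60% in these data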;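 further: 0% = DMSO wells and 100% = LY294002 at 200 µM; higher means less KLF5 promoter-driven luciferase light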
697 NFkB inh: lowers PMA/ionomycin-induced NF-kB signal in 697 B cells; inhibition, % at 4 µM; AID 435022; 697 B-cell NF-kB luciferase reporter, 16 h; actives 0.33% (n = 330,000); in the data active means inhibition above about 35%
Mdm2 MdmX PPI: disrupts the human Mdm2-MdmX interaction; O15151+Q00987; SaOS-2 split-luciferase Mdm2/MdmX complementation, luminescence; inhibition, % at 8 µM; actives 3% (n = 330,000);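 active means inhibition of at least 50% at 8 µM in the primary screen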
Target sequence (O15151 whole entry, looked up): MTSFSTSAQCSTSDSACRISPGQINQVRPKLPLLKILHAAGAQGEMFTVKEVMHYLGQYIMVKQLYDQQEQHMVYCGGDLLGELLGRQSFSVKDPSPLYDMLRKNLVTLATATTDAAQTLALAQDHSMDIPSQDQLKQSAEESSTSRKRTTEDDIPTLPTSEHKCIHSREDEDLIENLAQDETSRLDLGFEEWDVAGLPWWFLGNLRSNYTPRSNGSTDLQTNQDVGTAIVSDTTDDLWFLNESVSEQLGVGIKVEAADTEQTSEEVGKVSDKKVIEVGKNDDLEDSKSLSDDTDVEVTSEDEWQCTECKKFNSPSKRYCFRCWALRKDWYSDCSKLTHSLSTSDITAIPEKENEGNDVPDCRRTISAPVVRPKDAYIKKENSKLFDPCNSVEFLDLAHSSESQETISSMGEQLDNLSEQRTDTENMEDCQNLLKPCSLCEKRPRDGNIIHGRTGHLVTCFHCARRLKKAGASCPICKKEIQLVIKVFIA
Target sequence (Q00987 whole entry, looked up): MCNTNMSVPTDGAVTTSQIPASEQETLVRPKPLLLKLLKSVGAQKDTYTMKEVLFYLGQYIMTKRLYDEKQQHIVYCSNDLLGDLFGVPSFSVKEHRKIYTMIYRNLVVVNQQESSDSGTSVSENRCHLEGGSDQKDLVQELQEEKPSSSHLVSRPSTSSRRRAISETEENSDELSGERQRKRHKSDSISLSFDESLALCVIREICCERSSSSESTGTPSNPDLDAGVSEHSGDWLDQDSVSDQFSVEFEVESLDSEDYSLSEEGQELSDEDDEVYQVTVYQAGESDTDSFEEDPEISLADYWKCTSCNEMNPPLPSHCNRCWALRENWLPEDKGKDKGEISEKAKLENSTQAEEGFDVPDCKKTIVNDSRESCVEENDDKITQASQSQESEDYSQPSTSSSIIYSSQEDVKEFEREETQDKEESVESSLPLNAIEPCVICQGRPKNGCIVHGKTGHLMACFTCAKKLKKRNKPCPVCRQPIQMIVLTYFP
Jurkat NFkB inh: inhibitors of the PMA/ionomycin-induced NF-kB reporter in Jurkat cells; PMA/ionomycin-induced NF-kB luciferase reporter, luminescence; inhibition, % at 4 µM; actives 0.53% (n = 330,000); in the data active means inhibition above about 50%
Mdm2 MdmX conf: human Mdm2/MdmX binding inhibition, confirmed; inhibition, % at 8 µM; actives 55% (n = 10,000); shares compounds with Mdm2 MdmX PPI; luminescent assay; in the data active means inhibition above about 40%
Full FLuc ctr: full-length luciferase inhibition in Mdm2/MdmX counter-screen; shares compounds with Mdm2 MdmX PPI; SaOS-2 full-length luciferase counterscreen, luminescence; inhibition, % at 8 µM; actives 77% (n = 6,200); AID 504607;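 active means mean inhibition at 8 µM reaching about 37%, which flags the compound as non-specific, limit read from the data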;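 further: p53-null SaOS-2 cells with luciferase driven by a doxycycline-inducible promoter; compound on cells about two nights before reading with doxycycline added after day one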
* marks the source's active call; other numbers are inactive results; ? = inconclusive; / = no result given. Shown are actives, neighbours in structure and some others; about 4.1% of the full set was active somewhere.

SMILES	Gli-Sufu antag	aSyn UTR inh	KLF5 inh	697 NFkB inh	Mdm2 MdmX PPI	Jurkat NFkB inh	Mdm2 MdmX conf	Full FLuc ctr
O=C(N/N=C/c1ccc(O)cc1)c1ccc(COc2cc(Cl)ccc2Cl)o1	15	-33	20	-41	61*	18	24	/
COc1ccc(OC)c(-c2cc(C(=O)Nc3cc(C)n(Cc4ccc(Cl)cc4)n3)no2)c1	/	-20	2	-28	-14	12	/	/
CCOC(=O)c1c(C)[nH]c(C)c1S(=O)(=O)NCCN1CCN(c2cc(Cl)ccc2C)CC1	34	23	11	12	59*	12	8	/
C=CCN1C(=O)/C(=C2/Sc3ccc(OC)cc3N2C)SC1=Nc1cccc(O)c1	13	13	-9	10	67*	0	29	/
CN1CCN(c2ccc(NC(=O)c3ccc(-c4ccc(Br)cc4)o3)cc2)CC1	14	29	-33	-29	77*	18	39	81*
COc1ccc(-n2nc3c(N4CCC(C(=O)NCc5ccco5)CC4)nnc(C)c3c2C)cc1	7	47	-35	6	33	0	/	/
CC(C)CC1NC(=O)c2cc(Cl)ccc2-n2c1nc1ccc(F)cc1c2=O (stereo not given)	/	/	/	3	22	4	/	/
c1cc(SC2CCCCC2)cc(-c2nc3cnccn3c2NC2CCCCC2)c1	0	/	/	-34	89*	1	29	/
O=C(/C=C/c1ccco1)Nc1ccc(Oc2ccc(Cl)cc2)cc1	-2	-203	-3	-134	55*	34	60*	40*
Cc1occc1C(=O)/C(C#N)=C/c1ccc(O)c(Br)c1	-13	-6	-12	2	0	17	/	/
CCC(CO)Oc1cc(NC(=O)c2ccccc2Cl)c2ncn(C(C)C)c2c1 (stereo not given)	6	/	/	0	7	-11	/	/
O=C(Nc1ccc(CN2CCCCC2)cc1)Nc1ccc(Br)cc1Cl	22	-27	9	20	74*	7	42*	39*
Cc1ccc2cc(C)c(SCC(=O)Nc3cc(C)on3)nc2c1	8	-5	12	8	14	1	/	/
Cc1ccc(C)c(CNc2ccc(S(=O)(=O)N3CCCCC3)cc2)c1	4	/	/	-22	30	21	/	/
Cc1ccc(C(=O)NCCN2C3=NC[C@H](Cc4ccc(O)cc4)N3C[C@H]2Cc2ccc(O)cc2)cc1Br	5	21	/	-20	3	-14	/	/
Cc1cc(NC(=O)CCN2C(=O)/C(=C/c3ccccc3Cl)SC2=S)no1	-3	-21	-9	0	-2	18	/	/
CCCCN(CC)CCNC(=O)c1cc2c(=O)[nH]c3ccc(C)cc3c2s1	2	-26	-21	-16	83*	-13	47*	68*
O=C(NCCc1ccc(Cl)cc1)c1cc(S(=O)(=O)N2CCCCC2)c[nH]1	1	30	-25	-5	17	5	/	/
C=CCC[C@H](Cc1ccc(F)cc1)C(=O)OC[C@@H](Cc1c[nH]c2ccccc12)NC(=O)[C@@H](CC=C)CC(=O)N(CCO)Cc1ccccc1	23	/	/	4	86*	1	13	/
CCOc1ccc2nc(NC(=O)C34CC5CC(CC(NC(C)=O)(C5)C3)C4)sc2c1	-35	-132	-111	-74	-42	-93	/	/
COc1cccc(/C=N/NC(=O)C(=O)Nc2ccccc2OC(F)(F)C(F)F)c1	-2	-6	-24	26	2	5	/	/
O=C(Nc1ccccc1)Nc1nnc(Cc2ccc([N+](=O)[O-])cc2)s1	-2	11	-36	6	66*	-2	13	/
CC(C(=O)O)N(c1ccccc1Cl)S(C)(=O)=O (stereo not given)	-1	/	/	-13	10	8	/	/
CCN1C(=NCc2cccc(Cl)c2)N[C@@H](c2cccc(F)c2)C(C(=O)OC)=C1C	15	4	0	-17	47	7	/	/
Cc1cc(C)c(C#N)c(SCC(=O)c2ccc(Cl)cc2Cl)n1	/	28	-13	33	74*	6	73*	70*
SMILES	Gli-Sufu antag	aSyn UTR inh	KLF5 inh	697 NFkB inh	Mdm2 MdmX PPI	Jurkat NFkB inh	Mdm2 MdmX conf	Full FLuc ctr
CCOC(=O)c1sc(NC(=O)Nc2ccc(Cl)cc2)cc1C	-18	-135	-50	-22	75*	-22	86*	55*
O=C(COC(=O)c1ccc(F)c([N+](=O)[O-])c1)NC(=O)NCc1ccccc1	-2	/	/	-47	73*	-40	-1	/
O=C(Nc1ccc(-c2nc3ccccc3[nH]2)cc1)c1ccco1	-1	-133	-146	-101	-164	-135	/	/
O=[N+]([O-])c1c(Nc2cccc(O)c2)cc(Cl)c2nonc12	-2	25	4	-12	100*	16	100*	51*
COC(=O)C1=C(C)N(Cc2ccccc2)C(=NCc2ccc(OC)cc2)N[C@H]1c1ccccc1	29	/	/	8	65*	3	25	/
CCOc1ccc(N(C(=O)c2cnccn2)C(C(=O)NC2CCCCC2)c2ccc(O)cc2)cc1 (stereo not given)	1	-18	4	-9	4	-20	/	/
O=C(Nc1ccc(Oc2c(F)c(F)c(F)c(F)c2F)cc1)OC1CCN2Cc3ccccc3N=C12 (stereo not given)	13	104*	-11	-54	68*	12	29	/
Cc1cc(C=C2C(=O)c3ccccc3C2=O)c(C)n1-c1ccccc1	12	-43	-4	-31	62*	-9	56*	34
CC(=O)N1CCC2(CC1)C/C(=N\NC(=S)Nc1ccccc1C)c1cc(O)ccc1O2	-4	-13	-5	0	45	6	/	/
Cc1cc(C)c2nc(NNC(=O)c3ccc(S(=O)(=O)N4CCc5ccccc5C4)cc3)sc2c1	2	75*	26	-19	82*	8	86*	38*
Cc1oc(-c2cccc(Cl)c2)nc1CN1CCC(C(=O)NCCCN2CC(C)CC(C)C2)CC1 (stereo not given)	29	4	-27	0	100*	44	98*	53*
CCn1cc([N+](=O)[O-])c(C(=O)N2N=C(c3ccc4ccccc4c3)CC2c2cc(Br)ccc2O)n1 (stereo not given)	5	-16	-28	-1	99*	-10	41*	39*
COc1ccc(C=C2C=C(C(C)(C)C)C(=O)C(C(C)(C)C)=C2)cc1OC	28	0	-1	-82	100*	-38	18	/
Cc1ccc(CNC(=O)C2CCN(S(=O)(=O)c3ccc4c(c3)CC(C)N4C(=O)C3CC3)CC2)cc1 (stereo not given)	-5	29	8	-13	13	10	/	/
CC[C@]1(c2ccccc2OC)ON(c2ccccc2C(F)(F)F)C1=O	-22	/	/	2	90*	0	84*	35
NC(=O)c1ccc[n+](CC(=O)c2ccc(F)cc2)c1	1	2	-21	5	-2	9	/	/
COc1ccc(-c2cc(C(F)(F)F)n3ncc(C(=O)NCC4CCCO4)c3n2)cc1OC (stereo not given)	-3	29	-16	0	57*	18	3	/
CCOC(=O)/C=c1\s/c(=C\c2ccc(C(F)(F)F)cc2)c(=O)n1CC(=O)NCc1ccco1	7	-22	-17	-30	76*	-18	31	/
